Only some compounds are listed: those with a hit (about 0.37% of all), similar ones and a draw of the others.
Rac1 mut GTP = GTP binding modulators of activated mutant Rac1, primary screen, biochemical, bead-based flow cytometry, multiplex, fluorescent GTP. Ras-related C3 botulinum toxin substrate 1 (Homo sapiens), P63000. GST-Rac1 activated beads; actives lie on both sides; 100% means binding = to untreated wells. percent activity (GTP binding), % at 10 µM. hit rate 0.11% among 190,000. AID 764, 2007;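 active = GTP binding at least 20 percentage points away from the 100% baseline, in either direction, so actives lie on both sides; inconclusive = Compound likely fluorescent itself, or too few beads counted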
Rab2A wt mod = modulators of GTP binding to Rab2A wildtype, primary screen, biochemical, dog, bead-based flow cytometry, multiplex. hit rate 0.19% among 190,000. Ras-related protein Rab-2A (Canis lupus familiaris), P61105. GTP binding activity, % at 10 µM. GST-Rab2 wt beads, Bodipy-GTP binding;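 active = GTP binding activity at least 20 points away from 100%, either lowered or raised; inconclusive = signal likely due to the compound's own green fluorescence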;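 note: 0% = beads with excess unlabeled GTP and 100% = no-compound control corrected for plate trend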
Cdc42 wt GTP = modulators of GTP binding to wildtype Cdc42, primary screen, biochemical, multiplex bead flow cytometry, Bodipy-GTP; Cell division control protein 42 homolog (Homo sapiens), P60953; GST-Cdc42 beads; actives lie on both sides; percent activity (GTP binding), % at 10 µM; hit rate 0.2% among 190,000; AID 761, 2007;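 active = percent activity GTP binding at least 20 points away from the 100% baseline, either down as inhibitor or up as activator; inconclusive = compound flagged as likely green fluorescent from well-wide comparison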;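 note: median bead fluorescence of bound Bodipy-FL-GTP at 100 nM; 0% = excess unlabeled GTP control and 100% = no compound control; below 100% means less GTP binding so inhibitor and above means activator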
Target sequence (P60953 whole entry, looked up): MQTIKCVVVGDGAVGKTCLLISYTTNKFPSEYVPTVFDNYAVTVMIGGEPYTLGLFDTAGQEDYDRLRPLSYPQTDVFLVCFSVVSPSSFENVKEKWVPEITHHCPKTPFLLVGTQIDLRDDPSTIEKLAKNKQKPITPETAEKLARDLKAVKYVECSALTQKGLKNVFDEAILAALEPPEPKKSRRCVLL
HRas wt GTP bind = modulators of GTP binding to HRas wildtype, primary screen, biochemical, bead-based flow cytometry, multiplex. GST-Ras wt beads, Bodipy-FL-GTP binding; actives lie on both sides. hit rate 0.14% among 190,000. GTP binding activity, % at 10 µM;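 active = GTP binding activity at least 20% away from the 100% baseline, either lowered as inhibitor or raised as activator; inconclusive = flagged as likely green fluorescent, judged across all proteins in the well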;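 note: 0% = unlabeled GTP competition control and 100% = no-compound control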
Target sequence (P01112 whole entry, looked up): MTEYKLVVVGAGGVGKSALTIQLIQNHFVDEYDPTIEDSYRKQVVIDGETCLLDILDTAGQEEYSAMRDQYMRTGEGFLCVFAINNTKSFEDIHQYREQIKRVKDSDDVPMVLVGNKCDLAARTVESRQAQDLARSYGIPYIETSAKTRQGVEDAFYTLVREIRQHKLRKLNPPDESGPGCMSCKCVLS
Rab7 wt modul = modulators of GTP binding to Rab7, primary screen, biochemical, wildtype, multiplex bead flow cytometry; GTP binding activity (percent of control), % at 10 µM; hit rate 0.055% among 190,000; Rab7 GTPase wild type (dog), Bodipy-FL-GTP binding; GST-Rab7 beads, fluorescent GTP binding; actives lie on both sides; untreated = 100%, excess cold GTP = 0%;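 active = fluorescent GTP binding to Rab7 beads changed by at least 20 points from the 100% baseline, either direction, mostly lower; inconclusive = compound itself probably fluorescent, or too few beads counted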;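 note: median green fluorescence of bound Bodipy-FL-GTP per Rab7 bead population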
Rac1 wt GTP bind = wildtype Rac1 GTP binding modulators, primary screen, biochemical, GST-Rac1 beads, flow cytometry, multiplex; Ras-related C3 botulinum toxin substrate 1 (Homo sapiens), P63000; fluorescent GTP binding; actives lie on both sides; 0 = cold GTP competed, 100 = untreated; GTP binding activity (% of control), % at 10 µM; hit rate 0.27% among 190,000;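 active = GTP binding activity at least 20 points away from the 100% control level, either lower or higher; inconclusive = compound flagged as likely green fluorescent, judged across all proteins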
The depositor's hits bear a star; ? = inconclusive; [ ] = dose if it differs, or a comment.

SMILES	Rac1 mut GTP	Rab2A wt mod	Cdc42 wt GTP	HRas wt GTP bind	Rab7 wt modul	Rac1 wt GTP bind
CCC(=O)Oc1ccc(C(=O)Nc2ccc([N+](=O)[O-])cc2)cc1	94	96	95	97	100	99
Cc1ccc(N(C(=O)C2CCCC2)C2C=CS(=O)(=O)C2)cc1 (stereo unspecified)	99	99	101	101	99	100
CC(C)n1c(O)c(N=Nc2ccc(Cl)nn2)c2ccccc21	117	129*[activator]	116	121*[activator]	117	114
N/C(=N\OC(=O)Oc1ccccc1)c1cccc([N+](=O)[O-])c1	97	97	105	99	99	104
O=C(O)CC/C(=C\c1ccc(N2CCCC2)c([N+](=O)[O-])c1)c1nc2ccccc2s1	75*	74*	75*	79*	81	82
COc1ccc(Cn2c(O)c(/C=N/NC(=O)c3cccnc3)c3ccccc3c2=O)cc1	72*	83	68*	87	96	60*
CCN(CC)S(=O)(=O)c1ccc2c(c1)c(=O)c(C(=O)N1CCc3ccccc3C1)cn2C	109	118	115	119	116	132*[activator]
COc1ccc2[nH]c3nc(SCC(=O)Nc4ccc5c(c4)OCO5)nnc3c2c1	87	72*	74*	74*	85	87
O=c1c2ccccc2nc2c3ccccc3c(NCc3ccco3)nn12	81	66*	67*	68*	88	77*
Oc1ccc(/C=N/NC(=S)N/N=C/c2ccc(O)cc2)cc1	88	85	82	87	94	71*
O=C(/C=C/c1ccc2c(c1)OCO2)c1ccco1	97	98	103	100	100	100
COC(=O)c1c(N2C(=O)[C@H]3[C@@H](C2=O)[C@]2(C(=O)Nc4c2ccc(C)c4C)N2CCC[C@@H]32)sc(C)c1C	114	129*[activator]	110	123*[activator]	131*[activator]	124*[activator]
Cc1cc(-c2n[nH]c(=S)n2/N=C/c2cc([N+](=O)[O-])ccc2Cl)n[nH]1	85	74*	85	77*	87	71*
COc1cc(/C=N/NC(=O)c2sc(N)c(C#N)c2C)ccc1O	96	90	96	93	95	93
O=C(CSc1nc2scc(-c3ccccc3)c2c(=O)[nH]1)NC1CCCCC1	87	89	89	91	99	90
C(=N\Nc1nn2cnnc2c2ccccc12)/c1ccco1	89	72*	77*	75*	87	88
Cc1cc(-c2ccccc2)nc(N2CCC(C(=O)NCc3ccccc3Cl)CC2)n1	94	93	97	96	96	100
N#Cc1c2nc3ccccc3nc2n2cc(NC(=O)c3ccc(F)cc3)ccc12	88	77*	91	81	89	79*
O=C(CN1CCN(CCOCCO)CC1)N1c2ccccc2Sc2ccc(Cl)cc21	103	102	112	103	102	120*[activator]
CNC(=O)COC(=O)c1cc(NC(=O)c2ccco2)c(OC)c(OC)c1	87	80	78*	81	87	83
O=C(NNC(=S)NCc1ccc(Cl)cc1)c1ccc(Br)o1	80	77*	78*	90	96	90
CCn1c(SCC(=O)O)nnc1-c1cc2c(C)nn(-c3ccccc3)c2s1	90	81	83	83	85	79*
Cc1cc(C)n(CC(O)Cn2c3ccc(Cl)cc3c3cc(Cl)ccc32)c(=O)n1 (stereo unspecified)	99	96	100	99	96	102
O=C(CN1C(=O)S/C(=C/c2ccncc2)C1=O)N1CCOCC1	100	95	99	97	98	103
COc1ccc2cc(C)c3nnc(SCc4cccnc4)n3c2c1	90	83	79*	82	95	86
SMILES	Rac1 mut GTP	Rab2A wt mod	Cdc42 wt GTP	HRas wt GTP bind	Rab7 wt modul	Rac1 wt GTP bind
C/C(=N\N=C\c1cccc(F)c1)c1nnn(-c2nonc2N)c1C	97	102	102	102	103	103
Oc1ccc(N=Cc2cc(Br)c(N3CCOCC3)o2)cc1	102	103	105	104	97	103
COc1cc(/C=C2/SC(=S)NC2=O)ccc1OS(=O)(=O)c1ccc(C)cc1	98	96	98	97	96	96
CCOc1ccc2nc(NC(=O)CSc3nc(-c4ccccc4)c(C#N)c(=O)[nH]3)sc2c1	78*	87	82	85	95	82
Cc1ccc(S(=O)(=O)c2cc3c(=O)n4ccccc4nc3n(Cc3ccco3)c2=N)cc1C	103	103	108	107	103	109
COc1ccc(NC(=O)CSc2ccc3nnc(-c4cccnc4)n3n2)c(OC)c1	89	83	80	84	93	79*
Cc1ccccc1NC(=O)CN1C(=O)S/C(=C\c2ccc(-c3cc(C(=O)O)ccc3C)o2)C1=O	83	85	79*	86	91	87
COc1ccc2nc(/C(C#N)=C\c3ccc(C(=O)O)cc3)[nH]c2c1	85	86	78*	86	96	77*
O=C(O)Cc1coc2cc3c(cc12)CCC3	87	89	91	88	79*	88
Cc1ccc(-n2c3nc(=O)[nH]c(=O)c-3cc3cc([N+](=O)[O-])ccc32)cc1	80	82	80	82	87	77*
FC(F)c1nc2ccccc2[nH]1	97	99	100	100	100	101
c1ccc(COc2cccc(CNCc3cccs3)c2)cc1	99	97	104	100	98	105
C=CCN1CCN(C(c2ccccc2OC)c2nnnn2C(C)(C)C)CC1 (stereo unspecified)	95	99	97	97	101	98
COc1ccccc1N1C(=O)c2cccc3c(C(=O)O)ccc(c23)C1=O	98	103	106	103	103	114
O=C(O)C1CCCN1C(=O)OCc1ccccc1 (stereo unspecified)	121*[activator]	122*[activator]	128*[activator]	121*[activator]	120*[activator]	139*[activator]
COc1ccc(OC)c(/C=N/NC(=O)c2ccc(Cn3cc([N+](=O)[O-])cn3)o2)c1	92	78*	91	82	87	81

Screening data deposited in PubChem by NMMLSC.
